# According to PubChem BioAssay (Tox21):
# Where “and” joins values, the source holds several entries; their conditions need not be identical. Equal entries are not always repeated. Results filed as inconclusive are left out. A call without a number means that no potency is given here. Some compounds were tested as several samples or in several runs, with calls that do not always agree. Calls of active or inactive are those of the source. Unless noted, calls come from the whole dose curve; as a rule, active = well fitted curve in the direction sought with a large enough effect in the repeat runs; inconclusive = weak or mixed curves; inactive = no such curve, though single readings can be large; an effect the other way counts as inactive or inconclusive.
# Experiments:
# [1] = qHTS assay to test for compound auto fluorescence at 535 nm (green) in HEK293 cells (AID 720680)
# [2] = qHTS assay to test for compound auto fluorescence at 460 nm (blue) in HEK293 cell free culture (AID 720681)
# Summary of the method: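 Test compounds were pinned into cell-free culture medium (DMEM with 10% FBS) and fluorescence was read directly at Ex/Em 405/460 nm. Signals were expressed as fluorescence equivalents of triamterene, with DMSO vehicle as control.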
# [3] = qHTS assay to test for compound auto fluorescence at 535 nm (green) in HEK293 cell free culture (AID 720682)
# Summary of the method: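 Steps: dispense DMEM/10% FBS into empty wells; pin in compound or DMSO; measure fluorescence at 485/535 nm. Values are fluorescein equivalents.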
# [4] = qHTS assay to test for compound auto fluorescence at 590 nm (red) in HEK293 cell free culture (AID 720683)
# Summary of the method: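 Tox21 10K library compounds were pinned into cell-free DMEM with 10% FBS and fluorescence was read at excitation 540 nm. Activity is expressed as Rose Bengal sodium equivalency.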
# [5] = qHTS assay to test for compound auto fluorescence at 590 nm (red) in HepG2 cell free culture (AID 720684)
# Summary of the method: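 Measured in medium alone (MEM containing 10% FBS) following pintool addition of compound; emission at 590 nm with 540 nm excitation, referenced to Rose Bengal sodium.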
# [6] = qHTS assay to test for compound auto fluorescence at 460 nm (blue) in HepG2 cell free culture (AID 720685)
# Summary of the method: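 Compound (23 nL) or DMSO pinned into cell-free MEM with 10% FBS; blue fluorescence read at 405/460 nm excitation/emission, expressed as auto-fluorescence equivalency to triamterene.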
# [7] = qHTS assay to test for compound auto fluorescence at 535 nm (green) in HepG2 cell free culture (AID 720686)
# [8] = qHTS assay to test for compound auto fluorescence at 460 nm (blue) in HepG2 cells (AID 720687)
# Summary of the method: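 Cells (2,000/well in MEM with 10% FBS) attached overnight at 37 C, then were exposed to compound or DMSO for 1 hr at 37 C, 5% CO2. Fluorescence read at Ex/Em 405/460 nm, expressed as triamterene-equivalent signal.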
# [9] = target: Glucocorticoid receptor (Homo sapiens) (UniProt P04150); experiment: qHTS assay to identify small molecule agonists of the glucocorticoid receptor (GR) signaling pathway (AID 720691; active = well fitted activation curve with a large enough effect in the signal ratio in the repeat runs, not every such curve was filed as active; the % refers to the signal ratio)
# Sequence of Glucocorticoid receptor (Homo sapiens) (P04150 whole entry, looked up): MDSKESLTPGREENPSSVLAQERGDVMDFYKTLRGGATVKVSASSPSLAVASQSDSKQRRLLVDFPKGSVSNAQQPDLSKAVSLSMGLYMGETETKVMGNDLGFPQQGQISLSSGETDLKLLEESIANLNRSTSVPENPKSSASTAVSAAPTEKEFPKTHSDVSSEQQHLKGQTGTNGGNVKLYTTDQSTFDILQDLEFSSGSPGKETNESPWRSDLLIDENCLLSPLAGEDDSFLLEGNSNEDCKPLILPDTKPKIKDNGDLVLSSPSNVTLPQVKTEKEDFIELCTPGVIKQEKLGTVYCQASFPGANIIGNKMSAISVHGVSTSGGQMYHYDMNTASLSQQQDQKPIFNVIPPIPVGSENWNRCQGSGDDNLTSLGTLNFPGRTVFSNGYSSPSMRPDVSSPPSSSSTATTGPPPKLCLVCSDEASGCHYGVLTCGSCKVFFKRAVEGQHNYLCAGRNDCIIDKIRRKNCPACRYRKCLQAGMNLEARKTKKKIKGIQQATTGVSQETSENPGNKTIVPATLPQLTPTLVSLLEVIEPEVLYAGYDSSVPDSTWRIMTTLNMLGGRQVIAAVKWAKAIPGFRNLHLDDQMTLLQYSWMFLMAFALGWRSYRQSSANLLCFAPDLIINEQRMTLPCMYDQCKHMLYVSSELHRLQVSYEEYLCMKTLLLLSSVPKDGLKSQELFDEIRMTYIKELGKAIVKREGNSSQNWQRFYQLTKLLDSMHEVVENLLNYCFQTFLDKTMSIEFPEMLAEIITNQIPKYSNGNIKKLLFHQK
# Summary of the method: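 Reporter read-out: fluorescence intensity following 2 h room-temperature LiveBLAzer B/G FRET substrate loading. Prior step: GR-bla HeLa cells held 4 h, then treated 18 h at 37 C.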
# [10] = target: Glucocorticoid receptor (Homo sapiens) (UniProt P04150); experiment: qHTS assay to identify small molecule antagonists of the glucocorticoid receptor (GR) signaling pathway (AID 720692; active = well fitted inhibition curve with a large enough effect in the signal ratio in the repeat runs, not every such curve was filed as active; the % refers to the signal ratio; note: potency is the fitted concentration of half-maximal effect)
# Summary of the method: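 Dexamethasone (5 nM final) stimulated a stably integrated GRE-beta-lactamase reporter in HeLa cells during 18 h co-incubation with compounds; signal was quantified as fluorescence intensity of B/G FRET substrate after 2 h.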
# [11] = qHTS assay to identify small molecule antagonists of the glucocorticoid receptor (GR) signaling pathway - cell viability counter screen (AID 720693); note: nearly all actives have a fitted effect of over 55% in size; note: potency is the fitted concentration of half-maximal effect
# [12] = qHTS assay to identify small molecule antagonists of the androgen receptor (AR) signaling pathway using the MDA cell line - cell viability counter screen (AID 743041; note: nearly all actives have a fitted effect of over 45% in size)
# Summary of the method: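 Viability counter screen run alongside the AR antagonist reporter: cells seeded 5 h before compound, R1881 added, 16 h incubation at 37C without CO2, fluorescent CellTiter-Fluor signal quantified.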
# [13] = qHTS assay for identifying genotoxic compounds that show differential cytotoxicity against isogenic chicken DT40 cell lines with known DNA damage response pathways - wild type cell line (AID 743012); note: nearly all actives have a fitted effect of over 60% in size; note: potency is the fitted concentration of half-maximal effect
# Summary of the method: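 Using parental DT40 (300 cells/well), compounds delivered in DMSO incubate 40 h at 37 C/5% CO2. CellTiter-Glo reagent then stands 30 min at room temperature, and luminescence gives cell viability.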
# [14] = qHTS assay for identifying genotoxic compounds that show differential cytotoxicity against isogenic chicken DT40 cell lines with known DNA damage response pathways - Rev3 mutant cell line (AID 743014); note: nearly all actives have a fitted effect of over 55% in size; note: potency is the fitted concentration of half-maximal effect
# [15] = qHTS assay to identify small molecule antagonists of the androgen receptor (AR) signaling pathway - cell viability counter screen (AID 743033; note: nearly all actives have a fitted effect of over 45% in size; note: potency is the fitted concentration of half-maximal effect)
# [16] = qHTS assay for identifying genotoxic compounds that show differential cytotoxicity against isogenic chicken DT40 cell lines with known DNA damage response pathways - Rad54/Ku70 mutant cell line (AID 743015); note: nearly all actives have a fitted effect of over 60% in size; note: potency is the fitted concentration of half-maximal effect
# [17] = target: Androgen receptor (Homo sapiens) (UniProt P10275); experiment: qHTS assay to identify small molecule antagonists of the androgen receptor (AR) signaling pathway (AID 743035; active = well fitted inhibition curve with a large enough effect in the signal ratio in the repeat runs, not every such curve was filed as active; the % refers to the signal ratio)
# Sequence of Androgen receptor (Homo sapiens) (P10275 whole entry, looked up): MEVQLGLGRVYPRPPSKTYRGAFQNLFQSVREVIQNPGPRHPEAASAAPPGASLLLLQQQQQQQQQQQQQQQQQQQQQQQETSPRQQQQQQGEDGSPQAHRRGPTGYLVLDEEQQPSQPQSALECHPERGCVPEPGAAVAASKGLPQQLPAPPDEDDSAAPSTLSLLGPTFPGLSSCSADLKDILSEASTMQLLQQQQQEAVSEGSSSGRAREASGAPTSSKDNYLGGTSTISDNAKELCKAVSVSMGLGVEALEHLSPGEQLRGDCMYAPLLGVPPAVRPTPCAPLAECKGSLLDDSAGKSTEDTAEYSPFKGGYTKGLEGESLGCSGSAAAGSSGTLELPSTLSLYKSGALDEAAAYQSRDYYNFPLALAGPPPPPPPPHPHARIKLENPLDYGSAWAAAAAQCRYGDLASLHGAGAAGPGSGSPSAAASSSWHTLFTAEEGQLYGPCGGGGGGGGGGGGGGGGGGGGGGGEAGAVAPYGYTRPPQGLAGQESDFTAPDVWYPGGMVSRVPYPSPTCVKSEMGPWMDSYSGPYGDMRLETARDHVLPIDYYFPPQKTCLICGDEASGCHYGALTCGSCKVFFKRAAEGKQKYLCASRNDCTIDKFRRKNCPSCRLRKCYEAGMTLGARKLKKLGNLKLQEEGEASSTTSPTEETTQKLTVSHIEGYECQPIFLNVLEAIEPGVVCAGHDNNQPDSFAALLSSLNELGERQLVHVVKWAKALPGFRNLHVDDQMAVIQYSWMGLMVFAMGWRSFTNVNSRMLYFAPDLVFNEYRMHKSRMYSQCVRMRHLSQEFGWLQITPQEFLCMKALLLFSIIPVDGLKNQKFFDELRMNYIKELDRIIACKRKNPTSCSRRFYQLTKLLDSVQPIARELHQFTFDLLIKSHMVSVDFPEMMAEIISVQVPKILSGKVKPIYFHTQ
# Summary of the method: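 Using qHTS, AR-UAS-bla GripTite HEK293 cells received compound, then R1881, and were cultured 16 h at 37C/5% CO2 before a 2 h room-temperature LiveBLAzer B/G FRET substrate step and fluorescence measurement.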
# [18] = target: Androgen receptor (Homo sapiens) (UniProt P10275); experiment: qHTS assay to identify small molecule agonists of the androgen receptor (AR) signaling pathway using the MDA cell line (AID 743040; note: nearly all actives have a fitted effect of over 20% in size)
# Summary of the method: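 Luminescence from ONE-Glo, read after 30 min at room temperature, reflects MMTV-driven luciferase in MDA-kb2 cells (AR- and GR-responsive). Treatment lasted 16 h at 37C, 0% CO2.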
# [19] = target: Androgen receptor (Homo sapiens) (UniProt P10275); experiment: qHTS assay to identify small molecule antagonists of the androgen receptor (AR) signaling pathway using the MDA cell line (AID 743042; note: nearly all actives have a fitted effect of over 55% in size)
# Summary of the method: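 MDA-kb2 cells (human breast carcinoma, stably carrying an MMTV-luciferase reporter responsive to AR and GR) were plated at 3,000 cells/well and preincubated 5 hr at 37C, then given compound plus R1881 agonist for 16 h. ONE-Glo luminescence was read.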
smiles,measurement,setting,value
CN(C(=O)CN(CCO)CC(=O)N(C)C(C)(C)Cc1ccccc1)C(C)(C)Cc1ccccc1,"fluorescence, % of fluorescein",[1],0.0843% [at 18.6 µM] (inactive)
same,"fluorescence, % of fluorescent control",[2],0.0268% [at 18.6 µM] (inactive)
same,activity change,[3],-0.0126% [at 18.6 µM] (inactive)
same,"fluorescence, % of fluorescent control",[4],0% [at 18.6 µM] (inactive)
same,"fluorescence, % of Rose Bengal",[5],0.844% [at 18.6 µM] (inactive)
same,"fluorescence, % of fluorescent control",[6],-0.036% [at 18.6 µM] (inactive)
same,"fluorescence, % of fluorescein control",[7],0.0894% [at 18.6 µM] (inactive)
same,"fluorescence, % of fluorescent control",[8],0.0182% [at 18.6 µM] (inactive)
same,Potency,[9],inactive
same,Potency,[10],inactive
same,Potency,[11],inactive
same,Potency,[12],inactive
CCOC(=O)/C=C/C(=O)OCC,outcome,[1],inactive
same,Potency,[2],inactive
same,outcome,[3],inactive
same,outcome,[4],inactive
same,outcome,[5],inactive
same,Potency,[6],inactive
same,outcome,[7],inactive
same,Potency,[8],inactive
same,Potency,[9],inactive
same,Potency,[10],inactive
same,Potency,[13],inactive
same,Potency,[14],inactive
same,Potency,[15],inactive
same,Potency,[12],inactive
COc1ccccc1N1CCN(CC(O)COc2cccc3ccccc23)CC1 (stereo not given),outcome,[1],inactive
same,Potency,[2],inactive
same,outcome,[3],inactive
same,outcome,[4],inactive
same,outcome,[5],inactive
same,Potency,[6],inactive
same,outcome,[7],inactive
same,Potency,[8],inactive
same,Potency,[9],inactive
same,Potency,[11],inactive
same,Potency,[13],23.7 µM (active)
same,Potency,[14],29.8 µM (active)
same,Potency,[16],29.8 µM (active)
same,Potency,[12],inactive
CCC=CC#N,outcome,[1],inactive
same,Potency,[2],inactive
same,outcome,[3],inactive
same,outcome,[4],inactive
same,outcome,[5],inactive
same,Potency,[6],inactive
same,outcome,[7],inactive
same,Potency,[8],inactive
same,Potency,[9],inactive
same,Potency,[10],inactive
same,Potency,[11],inactive
same,Potency,[13],inactive
same,Potency,[14],inactive
same,Potency,[16],inactive
same,Potency,[15],inactive
same,Potency,[12],inactive
C=Cc1ccc(S(=O)(=O)O)cc1,outcome,[1],inactive
same,Potency,[2],inactive
same,outcome,[3],inactive
same,outcome,[4],inactive
same,outcome,[5],inactive
same,Potency,[6],inactive
same,outcome,[7],inactive
same,Potency,[8],inactive
same,Potency,[9],inactive
same,Potency,[11],inactive
same,Potency,[13],inactive and 30.6 µM (active)
same,Potency,[14],inactive and 38.6 µM (active)
same,Potency,[16],inactive and 2.17 µM (active)
same,Potency,[15],inactive
same,Potency,[12],inactive
C=CC(=O)[O-].C=CC(=O)[O-].[Zn+2],outcome,[1],inactive
same,Potency,[2],inactive
same,outcome,[3],inactive
same,outcome,[4],inactive
same,outcome,[5],inactive
same,Potency,[6],inactive
same,outcome,[7],inactive
same,Potency,[8],inactive
same,Potency,[9],inactive
same,Potency,[11],inactive
same,Potency,[13],inactive
same,Potency,[14],inactive
same,Potency,[15],inactive
same,Potency,[12],inactive
O=C1NC(=O)c2cc([N+](=O)[O-])ccc21,outcome,[1],inactive
same,Potency,[2],inactive
same,outcome,[3],inactive
same,outcome,[4],inactive
same,outcome,[5],inactive
same,Potency,[6],inactive
same,outcome,[7],inactive
same,Potency,[8],inactive
same,Potency,[9],inactive
same,Potency,[11],inactive
same,Potency,[13],inactive
same,Potency,[14],inactive
same,Potency,[16],inactive
same,Potency,[15],inactive
same,Potency,[17],inactive
same,outcome,[18],inactive
same,Potency,[12],inactive
same,Potency,[19],inactive
CC(C)=CCC/C(C)=C/CC/C(C)=C/CCC(=O)OC/C=C(\C)CCC=C(C)C,outcome,[1],inactive
same,Potency,[2],inactive
same,outcome,[3],inactive
same,outcome,[4],inactive
same,outcome,[5],inactive
same,Potency,[6],inactive
same,outcome,[7],inactive
same,Potency,[8],inactive
same,Potency,[9],inactive
same,Potency,[11],inactive
same,Potency,[14],inactive
same,Potency,[15],inactive
same,Potency,[12],inactive
COC(=O)C1=C(C)NC(C)=C(C(=O)O[C@@H]2CCCN(Cc3ccccc3)C2)[C@@H]1c1cccc([N+](=O)[O-])c1,outcome,[1],inactive
same,Potency,[2],inactive
same,outcome,[3],inactive
same,outcome,[4],inactive
same,outcome,[5],inactive
same,Potency,[6],inactive
same,outcome,[7],inactive
same,Potency,[8],inactive
same,Potency,[10],10.7 µM (active)
same,Potency,[13],13.3 µM (active)
same,Potency,[14],21.1 µM (active)
CN1C(=O)N(c2ccccc2Br)Cc2cnc(Nc3ccc4c(c3)OCC(CO)O4)nc21 (stereo not given),outcome,[1],inactive
same,Potency,[2],inactive
same,outcome,[3],inactive
same,outcome,[4],inactive
same,outcome,[5],inactive
same,Potency,[6],inactive
same,outcome,[7],inactive
same,Potency,[8],inactive
same,Potency,[11],13.8 µM (active)
same,Potency,[13],7.7 µM (active)
same,Potency,[14],9.69 µM (active)
same,Potency,[16],6.86 µM (active)
same,Potency,[15],43.6 µM (active)
Cc1[nH]cnc1CN1CCc2c(c3ccccc3n2C)C1=O,outcome,[1],inactive
same,Potency,[2],inactive
same,outcome,[3],inactive
same,outcome,[4],inactive
same,outcome,[5],inactive
same,Potency,[6],inactive
same,outcome,[7],inactive
same,Potency,[8],inactive
same,Potency,[11],inactive
same,Potency,[13],inactive
same,Potency,[14],inactive
same,Potency,[16],inactive
same,Potency,[15],inactive
same,Potency,[12],inactive
CC1CC(OC(=O)C(O)c2ccccc2)CC(C)(C)N1C (stereo not given),outcome,[1],inactive
same,Potency,[2],inactive
same,outcome,[3],inactive
same,outcome,[4],inactive
same,outcome,[5],inactive
same,Potency,[6],inactive
same,outcome,[7],inactive
same,Potency,[8],inactive
same,Potency,[9],inactive
same,Potency,[13],inactive
same,Potency,[14],inactive
same,Potency,[16],inactive
same,Potency,[15],inactive
same,Potency,[12],inactive
O=C1c2ccccc2C(=O)C1c1nc2ccccc2c(Br)c1O,outcome,[1],inactive
same,Potency,[2],inactive
same,outcome,[3],inactive
same,outcome,[4],inactive
same,outcome,[5],inactive
same,Potency,[6],inactive
same,outcome,[7],inactive
same,Potency,[8],inactive
same,Potency,[9],inactive
same,Potency,[11],inactive
same,Potency,[14],inactive
same,Potency,[16],inactive
same,Potency,[15],inactive
same,Potency,[12],inactive
C=C/C(C)=C/C/C=C(\C)CCC=C(C)C,outcome,[1],inactive
same,Potency,[2],inactive
same,outcome,[3],inactive
same,outcome,[4],inactive
same,outcome,[5],inactive
same,Potency,[6],inactive
same,outcome,[7],inactive
same,Potency,[8],inactive
same,Potency,[9],inactive
same,Potency,[11],inactive
same,Potency,[16],48.6 µM (active)
same,Potency,[15],inactive
same,Potency,[12],inactive
C/C=C(/C(=C/C)c1ccc(O)cc1)c1ccc(O)cc1,"fluorescence, % of fluorescein",[1],0.128% [at 18.6 µM] (inactive)
same,"fluorescence, % of fluorescent control",[2],0.115% [at 18.6 µM] (inactive)
same,activity change,[3],-0.004% [at 18.6 µM] (inactive)
same,"fluorescence, % of fluorescent control",[4],0.121% [at 18.6 µM] (inactive)
same,"fluorescence, % of Rose Bengal",[5],0.0319% [at 18.6 µM] (inactive)
same,"fluorescence, % of fluorescent control",[6],-0.0042% [at 18.6 µM] (inactive)
same,"fluorescence, % of fluorescein control",[7],-0.0063% [at 18.6 µM] (inactive)
same,"fluorescence, % of fluorescent control",[8],0.0165% [at 18.6 µM] (inactive)
same,Potency,[9],inactive
same,Potency,[13],inactive
same,Potency,[12],inactive
Cc1ccc2c(Br)cc(Br)c(O)c2n1,outcome,[1],inactive
same,Potency,[2],inactive
same,outcome,[3],inactive
same,outcome,[4],inactive
same,outcome,[5],inactive
same,Potency,[6],inactive
same,outcome,[7],inactive
same,Potency,[8],inactive
same,Potency,[11],inactive
same,Potency,[13],7.5 µM (active)
same,Potency,[14],9.44 µM (active)
same,Potency,[16],8.41 µM (active)
same,Potency,[15],inactive
same,Potency,[12],inactive
